Screening data: PubChem BioAssay, National Center for Advancing Translational Sciences (NCATS)
HCV inhibitor: blocks hepatitis C virus; 340,000 tested, 3.4% active; Potency, µM (titrated, usually from 41.8 µM), actives largely listed as inhibitors; Huh7.5.1 HCVcc-Cre infection, luciferase reporter, 44 h
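Seed cells (1,000/well) for 4 h; treat with compound and infect with HCVcc-Cre, moi about 0.5. Incubate 44 h, then detect luciferase activity.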
FMDV antiviral: foot and mouth disease virus antiviral activity. 410,000 tested, 1.2% active. Potency, µM (titrated, usually from 57.9 µM), most hits filed as inhibitors. FMDV antiviral cell-based qHTS; calls by dose curve; tested in HEK293T cells; note: read-out not given here; nearly all actives have a fitted effect of over 45% in size
MARV entry inh: blocks Marburg virus binding to or entry into cells. Marburg virus pseudotyped entry inhibition, cell reporter. Potency, µM (doses to about 37.8 µM), hits mostly inhibitors. 300,000 tested, 1.8% active. AID 540276; calls by dose curve; tested in HEK293 cells
Sm TGR inh: blocks Schistosoma mansoni thioredoxin glutathione reductase; Q962Y6; purified TGR, DTNB reduction, TNB absorbance 405 nm; Potency, µM (titrated, usually from 114 µM), actives largely listed as inhibitors; 360,000 tested, 3% active; AID 485364; note: nearly all actives have a fitted effect of over 60% in size
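TGR 20 nM + NADPH 100 uM (dispensed conc.), cpd preinc 15 min RT; start with NADPH (500 uM addition) then DTNB (15 mM addition). Kinetic TNB absorbance, 405 nm filter. Four-parameter Hill fit across titration.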
LASV entry inh: inhibitors of Lassa virus binding or cell entry | Lassa virus pseudotype entry inhibition, cell reporter | Potency, µM (titrated, usually from 37.9 µM), actives largely listed as inhibitors | 300,000 tested, 1.2% active; calls by dose curve; tested in HEK293 cells; note: nearly all actives have a fitted effect of over 50% in size
RE007 growth inh: less growth of the S. pombe RE007 Vpr strain; Potency, µM (titrated, usually from 92.2 µM), hits mostly inhibitors; 360,000 tested, 0.21% active; S. pombe RE007 Vpr strain, BacTiter-Glo ATP luminescence, 24 h; active = well fitted falling curve with a large enough effect; inconclusive = small, poorly fitted or top-dose-only effect; inactive = no such curve, though single readings can be large or run the other way; note: nearly all actives have a fitted effect of over 50% in size
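Fission yeast strain RE007, carrying one chromosomally integrated HIV-1 vpr copy, was seeded at OD 0.01 in PMG+AL medium with 23 nL pinned compound. After 24 h at 30 °C and 99% humidity, viability was read by BacTiter-Glo luminescence.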
A number is an active result; - = inactive; ? = inconclusive; . = no result given; ! = not active in a repeat; [ ] = dose if it differs, or a comment. Hits are enriched below; roughly 7.2% of the tested compounds scored in any of these assays. Unless noted, calls come from the whole dose curve; as a rule, active = well fitted curve in the direction sought with a large enough effect; inconclusive = small, poorly fitted or top-dose-only effect, or another doubt; inactive = no such curve, though single readings can be large; an effect the other way counts as inactive or inconclusive.

SMILES	HCV inhibitor	FMDV antiviral	MARV entry inh	Sm TGR inh	LASV entry inh	RE007 growth inh
COc1ccc(NC2CC(=O)N(C(C)C)C2=O)cc1 (configuration not stated)	-	-	?	7.94µM	?	-
C=CCc1ccc(OC)c(OC)c1	-	-	.	-	.	-
Cc1ccc(Cl)cc1-n1c(=O)c2sc3ccccc3c2n(Cc2ccccc2)c1=O	.	-	-	-	-	.
CCCCn1c(-c2ccccc2)cnc1SCC(=O)NCCc1ccc(OC)c(OC)c1	11µM	.	?	-	?	-
Cc1cccc(Cn2c(=O)n(CC3CCC(C(=O)N4CCC(C)CC4)CC3)c(=O)c3sccc32)c1 (configuration not stated)	.	31.6µM	.	-	?	.
COc1cccc(/C=N/Nc2ccnc(=O)[nH]2)c1O	2.24µM	-	?	-	?	-
CCNC(=O)Cn1c(-c2cccs2)cc2ccccc21	.	-	.	-	-	.
O=C(Oc1oc(-c2ccco2)nc1C=Nc1ccccc1)c1ccoc1	-	.	-	1.4µM	-	-
CCN(c1ccccc1C)S(=O)(=O)c1ccc(N2CCCCS2(=O)=O)cc1	.	-	.	-	?	.
COc1cccc([C@@H]2Oc3ccc(Br)cc3C[C@@H]2OC(=O)Nc2cc(OC)c(OC)c(OC)c2)c1	.	.	-	.	.	.
CSc1ncc(CN2CCCC(C(=O)Nc3ccc(-c4ccco4)cc3)C2)cn1 (configuration not stated)	-	-	.	18µM	.	-
CCCN1CCC(NCc2cn(C)nc2-c2ccc(Oc3ccccc3)cc2)CC1	11.2µM	-	-	-	.	-
CCn1c(=O)cc(SCC(=O)Nc2cccc(SC)c2)c2ccccc21	?	20µM	-	-	?	-
CCOc1ccc2nc(N(CCCN(C)C)C(=O)c3ccc(S(=O)(=O)N4CCCC4)cc3)sc2c1	-	-	.	-	.	-
COc1ccc(-c2noc(-c3ccc(N4CCN(c5ccc(OC)cc5)CC4)c([N+](=O)[O-])c3)n2)cc1	.	-	?	-	-	.
O=S(=O)(c1ccc(NC(=S)Nc2ccc(OC(F)F)cc2)cc1)N1CCOCC1	-	-	-	44.7µM	-	-
CC(C)(C)OC(=O)N1CCC(c2c(C(=O)N3CCOCC3)cnn2-c2cccc(F)c2)CC1	.	-	.	-	?	.
CCCCNC(=O)c1ccc(-c2nc(CS(=O)(=O)c3ccc(C)cc3)c(C)o2)cc1	.	-	.	39.8µM	-	.
CCCCn1c(=O)c2oc3ccccc3c2n(Cc2cccc(F)c2)c1=O	.	-	.	-	-	.
CCOc1ccc(NC(=S)N/N=C(\C)Cc2ccc(OC)cc2)cc1	-	-	-	-	?	-
O=C(Cn1ncc2c3ccccc3n(Cc3ccc(F)cc3)c2c1=O)NCCCN1CCCCC1	.	-	-	-	-	.
COc1ccccc1Cn1c(CNS(=O)(=O)c2c(C)cc(C)cc2C)nc2cccnc21	.	-	.	-	?	.
CC1CCc2c(sc(NC(=O)Cn3nc(C(=O)O)c4ccccc4c3=O)c2C#N)C1 (configuration not stated)	-	-	.	28.2µM	.	-
COC(=O)c1cc(CSc2nnc(NC3CCCCC3)s2)oc1C	?	?	?	45µM	?	-
O=C(C=Cc1cccc(O)c1)c1ccccc1O	-	?	-	.	?	25.1µM
SMILES	HCV inhibitor	FMDV antiviral	MARV entry inh	Sm TGR inh	LASV entry inh	RE007 growth inh
CC12CCC(C(=O)N(CSC(=S)N/N=C\c3ccccc3)C1=O)C2(C)C (configuration not stated)	-	-	-	4.5µM	-	-
O=C(c1ccc(F)cc1)c1cn(Cc2ccccc2F)c2cc3c(cc2c1=O)OCCO3	.	-	-	-	-	.
O=C(c1cccc(F)c1)N1CCC2(CCCN(c3ncccn3)C2)CC1	.	-	.	.	.	.
CC1(C)c2ccccc2N2CCC(=O)NC21/C=C/c1ccco1 (configuration not stated)	-	-	-	25.1µM	-	-
O=S(=O)(NC(=S)NC1CCCCC1)c1cccs1	-	-	-	25µM	-	-
COc1ccc(CC(=O)NC2CC(=O)N(c3ccc(C)c(C)c3)C2)cc1OC (configuration not stated)	.	-	.	-	-	.
O=C(c1cc(-c2ccc(Br)cc2)n[nH]1)N1CCN(S(=O)(=O)c2ccc(Br)cc2)CC1	.	-	.	-	-	.
CCOc1ccc(S(=O)(=O)N/N=C(\C)Cc2ccc(OC)cc2)cc1	-	-	-	32µM	.	-
COC(=O)C1(Cc2ccc(O)cc2)OC(=O)C(O)=C1c1ccc(O)cc1 (configuration not stated)	?	-	.	16µM	.	-
CCC1CN(CCNC(=O)c2ccccc2-n2cccn2)Cc2cc(OC)ccc2O1 (configuration not stated)	.	-	.	.	.	.
O=C(Nc1ccncc1)c1ccc2c(c1)C(=O)N(C1CCCCC1)C2=O	?	14.1µM	?	-	-	-
COc1ccccc1-c1ccnc(-n2ncc(C(=O)N3CCCCC3c3cccnc3)c2C)n1 (configuration not stated)	.	-	.	.	.	.
C/C(=N\NC(=O)c1nnn(-c2nonc2N)c1CN(C)c1ccccc1)c1ccccc1O	?	-	8.91µM	-	?	-
Cc1ccc(-n2cnc3scc(-c4cccs4)c3c2=O)cc1	11µM	-	-	-	-	-
O=C(O)c1ccc2c(c1)C(=O)N([C@]1(C(=O)O)C[C@H]1c1ccccc1)C2=O	.	.	.	-	.	.
COc1ccc(NC(=O)COc2ccccc2)cc1Cl	?	-	-	-	-	-
COc1ccc(NC(=S)NC(NC(=O)CF)C(Cl)(Cl)Cl)cc1[N+](=O)[O-] (configuration not stated)	-	-	.	35.5µM	.	-
COc1ccc(C2CC(=O)Nc3c2c(=O)nc2c(C)cccn32)cc1 (configuration not stated)	.	-	-	-	-	.
CCCCOc1ccc(C(=O)Nc2ccc3c(c2)N(C(C)=O)CCC3)cc1	.	3.16µM	.	-	-	.
CCn1cc(CNC(=O)c2ccc3nc(Cc4ccccc4F)oc3c2)cn1	11µM	-	-	-	-	-
CN1CCN(c2ccc(-c3ccc4ccccc4n3)cc2)CC1	16µM	1.8µM	?	-	?	?
O=C(NN=C1C[C@@H](O)[C@H](O)[C@H]2[C@@H]3C(=O)N(C[C@@H]4CCCO4)C(=O)[C@@H]3CC[C@H]12)OCc1ccccc1	.	.	?	.	-	.
N#CC(C#N)=Cc1ccc(-c2ccccc2)o1	-	.	-	?	-	.
O=S(=O)(c1ccc(NC(=S)N/N=C/c2ccc(Oc3ccccc3)cc2)cc1)N1CCOCC1	-	-	-	-	-	-
COc1ccccc1N=c1scc(-c2ccc(S(=O)(=O)N3CCCC3)cc2)n1C	.	2.8µM	.	-	?	.
CNCCc1c[nH]c2ccccc12	-	-	.	-	.	-
CCN(CC)C(=O)Cn1c(=O)n(CCCCCC(=O)NCc2ccc(C)cc2)c(=O)c2sccc21	.	-	-	-	-	.
CCC(C)(C)c1ccc(OCCCC[n+]2cccc(C)c2)c(C(C)(C)CC)c1	?	32µM	?	-	?	?
